High-throughput results (PubChem BioAssay)
Compounds with a hit are over-represented: about 2.3% of the library has one in this group of screens.
Coupling enz: inhibits coupling enzyme system, counter-screen for aldolase hits | coupling enzyme system counterscreen, AmpLite Red fluorescence | activity change, negative = inhibition, % at 58.2 µM, hits read low | 290,000 tested, 0.67% active | AID 2472; in the data active means activity change below about -30%
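Final compound at 57.5 uM, incubated 10 min at RT with coupling enzyme reagent (glyceraldehyde-3-phosphate), then 20 min with substrate and AmpLite Red detection. Fluorescence read at 525/598 nm; tests interference with the coupling assay, not aldolase inhibition.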
Tau FP inhib: blocks human tau fibril formation measured by polarization. P10636. K18 P301L tau heparin fibrillization, Alexa594 FP, 6 h. Potency, µM (titrated, usually from 57.7 µM), for inactives: at the top dose activity, negative = inhibition, usual class: inhibitors. 280,000 tested, 0.39% active. AID 1468; further: potency means the concentration at half of the fitted maximal effect; nearly all actives have a fitted effect of over 55% in size
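K18 P301L tau (15 uM unlabeled/0.24 uM Alexa 594-labeled, final) + compound + heparin 20 uM final; 100 mM NaOAc pH 7; 6 hr 37 C; ThT 30 uM final added, 1 hr RT; FP ex 555/em 632 nm.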
Tau fluor counter: counter-screen for tau fibril formation inhibitors; tau K18 P301L Alexa594 fluorescence, heparin fibrillization; Potency, µM (top dose mostly 57.7 µM), inactives show top-dose activity change, negative = decrease; 280,000 tested, 0.93% active; further: potency means the concentration at half of the fitted maximal effect; nearly all actives have a fitted effect of over 55% in size
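Human K18 P301L tau (15 uM unlabeled plus 0.24 uM Alexa 594-labeled, final) in 100 mM sodium acetate pH 7 was mixed with compound and 20 uM heparin and incubated 6 hr at 37 C.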
USP1 inh: blocks the human USP1/UAF1 deubiquitinase complex | O94782 | recombinant USP1/UAF1, Ub-Rhodamine cleavage fluorescence | Potency, µM (highest dose often 57.1 µM), for the others: at the top dose activity change, negative = inhibition, usual class: inhibitors | 390,000 tested, 0.23% active | AID 743255; further: potency means the concentration at half of the fitted maximal effect; nearly all actives have a fitted effect of over 60% in size
Target sequence (O94782 whole entry, looked up): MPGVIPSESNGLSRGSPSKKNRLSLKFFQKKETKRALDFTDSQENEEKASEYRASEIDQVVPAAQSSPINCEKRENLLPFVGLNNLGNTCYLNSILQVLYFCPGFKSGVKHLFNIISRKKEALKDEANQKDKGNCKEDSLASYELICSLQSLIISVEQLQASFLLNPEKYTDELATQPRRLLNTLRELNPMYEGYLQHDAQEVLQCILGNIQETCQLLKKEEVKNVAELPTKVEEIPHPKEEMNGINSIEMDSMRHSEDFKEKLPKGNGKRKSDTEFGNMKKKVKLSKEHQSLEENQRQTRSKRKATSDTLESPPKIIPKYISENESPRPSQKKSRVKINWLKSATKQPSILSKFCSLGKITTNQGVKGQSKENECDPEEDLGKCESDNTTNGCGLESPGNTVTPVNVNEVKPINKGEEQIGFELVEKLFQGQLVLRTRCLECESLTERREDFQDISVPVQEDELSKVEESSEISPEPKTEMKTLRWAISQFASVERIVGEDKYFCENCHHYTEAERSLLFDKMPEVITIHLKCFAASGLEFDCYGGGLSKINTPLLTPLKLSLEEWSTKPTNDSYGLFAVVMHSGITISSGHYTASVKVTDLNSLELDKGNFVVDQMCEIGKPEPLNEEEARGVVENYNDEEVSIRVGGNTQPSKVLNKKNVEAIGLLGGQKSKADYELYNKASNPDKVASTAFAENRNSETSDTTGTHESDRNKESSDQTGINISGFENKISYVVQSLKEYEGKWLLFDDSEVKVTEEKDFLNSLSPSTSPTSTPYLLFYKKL
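1 nM enzyme complex + cpd, 15 min RT; start with Ub-Rho 150nM final; kinetic fluorescence ex 480/em 540, 6 reads q60 s. Buffer 50mM HEPES pH 7.8, 0.5mM EDTA, 0.1 mg/ml BSA, 1mM TCEP, 0.01% Tween-20.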
Tau fibril ThT: blocks human tau fibril formation measured by thioflavin T; P10636; recombinant tau K18 P301L, heparin-induced fibrillization, ThT fluorescence; Potency, µM (highest dose often 57.4 µM), for the others: at the highest dose activity, negative = inhibition, hits mostly inhibitors; 270,000 tested, 2.1% active; AID 1460; further: potency means the concentration at half of the fitted maximal effect; nearly all actives have a fitted effect of over 55% in size
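Fibril formation assay: tau K18 P301L at 15 uM with trace Alexa 594 label, heparin inducer 20 uM, pH 7 sodium acetate buffer, 37 C for 6 hr; endpoint ThT signal.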
Starred values were filed as active, the others as inactive; [ ] = dose if it differs, or a comment. Unless noted, the call rests on the fitted dose curve; in most records, active means well fitted curve in the direction sought with a large enough effect; inconclusive means small, poorly fitted or top-dose-only effect, or another doubt; inactive means no such curve, though single readings can be large; an effect the other way counts as inactive or inconclusive. On the % scale 0 is the no-effect control and ±100 the full control effect.

Results for COCCCNC(=O)c1ccc2c3c(onc13)-c1ccccc1C2=O ?
Coupling enz: -32*; Tau FP inhib: inconclusive; Tau fluor counter: 5.6µM*[quencher]; USP1 inh: 20µM*; Tau fibril ThT: 6.3µM*

How did CCOc1ccc(NC(=O)Cn2c(=O)n(CC(=O)NCCc3ccccc3)c(=O)c3sccc32)cc1 do in these assays?
Tau FP inhib: -16%; Tau fluor counter: 17%; USP1 inh: 11%; Tau fibril ThT: inconclusive

Results for COc1ccccc1[C@@H]1C(c2cccc(Cl)c2)=NN(c2ccccc2)[C@H]1C(=O)N1CCOC1=O ?
Coupling enz: -2; Tau FP inhib: -7%; Tau fluor counter: inconclusive; USP1 inh: -18%; Tau fibril ThT: -7%

How did CCOC(=O)C1=C(CSc2nc3c(cc2C#N)CCC3)OC(N)=C(C#N)C1c1ccccc1 (configuration not stated) do in these assays?
Coupling enz: 5; Tau FP inhib: -7%; Tau fluor counter: inconclusive; USP1 inh: inconclusive; Tau fibril ThT: inconclusive

What do the screens show for `Cc1ccc(C)c(NC(=O)CSc2cn(CC(=O)N3CCCCC3)c3ccccc23)c1`?
Tau FP inhib: -2%; Tau fluor counter: -3%; USP1 inh: 10%; Tau fibril ThT: -5%

What do the screens show for `CC(C)(C)c1ccc(OCc2ccc(C(=O)N/N=C/c3ccc(O)c(O)c3)cc2)cc1`?
Coupling enz: -6; Tau FP inhib: 14%; Tau fluor counter: 16µM*[quencher]; USP1 inh: -10%; Tau fibril ThT: inconclusive

Results for Nc1[nH]nc2c1NN(c1ccc(Cl)cc1Cl)N2 ?
Coupling enz: 0; Tau FP inhib: inconclusive; Tau fluor counter: inconclusive; USP1 inh: 0%; Tau fibril ThT: 3.5µM*

How did Cc1ccccc1-n1sc2cc(F)ccc2c1=O do in these assays?
Coupling enz: 4; Tau FP inhib: 25µM*; Tau fluor counter: -14%; USP1 inh: -20%; Tau fibril ThT: 10µM*

How did C(=C\c1nccc2c1[nH]c1ccccc12)/c1ccccc1 do in these assays?
Coupling enz: -7; Tau FP inhib: -19%; Tau fluor counter: 20µM*[quencher]; USP1 inh: inconclusive; Tau fibril ThT: inconclusive

How did N=C(N)S/C=C\C(=O)O do in these assays?
Coupling enz: 1; Tau FP inhib: inconclusive; Tau fluor counter: -19%; Tau fibril ThT: 28µM*

Results for COc1ccc(OCCSCc2nnc(NC(=O)Nc3ccc(Cl)cc3)s2)cc1 ?
Coupling enz: 1; Tau FP inhib: 28µM*; Tau fluor counter: -23%; USP1 inh: -11%; Tau fibril ThT: 1%

How did Cc1ccc2c(CC(=O)N(Cc3ccc(N(C)C)cc3)Cc3ccco3)coc2c1C do in these assays?
Tau FP inhib: 3%; Tau fluor counter: inconclusive; USP1 inh: 0%; Tau fibril ThT: inconclusive

What do the screens show for `CCOc1cc2c(C#N)c(N3CCCCC3)nc(N)c2c(N)n1`?
Coupling enz: -48*; Tau FP inhib: 14%; Tau fluor counter: inconclusive; USP1 inh: inconclusive; Tau fibril ThT: inconclusive

Results for O=C(CCS(=O)(=O)c1cc(Br)cc2c1N(C(=O)C1CC1)CC2)Nc1ccc(F)cc1 ?
Tau FP inhib: -3%; Tau fluor counter: -2%; USP1 inh: -11%; Tau fibril ThT: 2%

Results for COc1ccc(OC)c(C2CC(=O)N3CN(c4ccccc4F)CSC3=C2C#N)c1 (configuration not stated) ?
Coupling enz: -84*; Tau FP inhib: 25µM*; Tau fluor counter: -23%; USP1 inh: -24%; Tau fibril ThT: 28µM*

How did O=C(Nc1c(C(=O)Nc2cccc(C(F)(F)F)c2)oc2ccccc12)c1cc(=O)c2ccccc2o1 do in these assays?
Tau FP inhib: -10%; Tau fluor counter: -15%; USP1 inh: -9%; Tau fibril ThT: -3%

Results for Cc1cccc(C(c2sc3nc(-c4ccco4)nn3c2O)N2CCN(c3ccccc3F)CC2)c1 (configuration not stated) ?
Tau FP inhib: -3%; Tau fluor counter: -19%; USP1 inh: -27%; Tau fibril ThT: -17%

How did CC1=NN(C(N)=S)C(=O)C1N=Nc1ccc(C)cc1C (configuration not stated) do in these assays?
Coupling enz: 2; Tau FP inhib: 1%; Tau fluor counter: inconclusive; Tau fibril ThT: 3.2µM*

Results for N#CC1=C(N)C(C#N)(C#N)[C@H](c2c(F)cccc2F)[C@H]2CC3(CC=C12)OCCO3 ?
Coupling enz: -3; Tau FP inhib: inconclusive; Tau fluor counter: -19%; USP1 inh: 6%; Tau fibril ThT: inconclusive

What do the screens show for `CCN1C(=O)[C@H]2[C@@H](c3ccc(-c4ccccc4)c(OC)c3)N[C@@](CC(C)C)(C(=O)OC)[C@H]2C1=O`?
USP1 inh: -14%

What do the screens show for `Cc1nc(N=Nc2ccc(O)cc2)n[nH]1`?
Coupling enz: 3; Tau FP inhib: -7%; Tau fluor counter: -2%; USP1 inh: -17%; Tau fibril ThT: -14%

Results for O=C(CSc1nc2ccccc2nc1Cc1ccc(Cl)cc1)N1CCN(c2ccccc2F)CC1 ?
Tau FP inhib: -5%; Tau fluor counter: -9%; USP1 inh: -7%; Tau fibril ThT: -4%

What do the screens show for `COc1ccc(O)c(/C=N/N=C2/C(=O)Nc3ccccc32)c1`?
Coupling enz: 0; Tau FP inhib: 2%; Tau fluor counter: -12%; USP1 inh: inconclusive; Tau fibril ThT: inconclusive

Results for CCOC(=O)C1CCCN(C(=O)c2ccccc2NC(=O)c2nsc3ccccc23)C1 (configuration not stated) ?
Tau FP inhib: 0%; Tau fluor counter: -11%; USP1 inh: 2%; Tau fibril ThT: -4%

What do the screens show for `COc1ccc(OC)c(-c2cc(C3CCN(c4ncccc4[N+](=O)[O-])CC3)[nH]n2)c1`?
Coupling enz: -5; Tau FP inhib: 1%; Tau fluor counter: -5%; USP1 inh: -16%; Tau fibril ThT: -15%

Results for O=C(COc1ccc([N+](=O)[O-])cc1)Nc1nc2c(s1)CCCC2 ?
Tau FP inhib: 5%; Tau fluor counter: -6%; USP1 inh: -16%; Tau fibril ThT: -11%

Results for Cc1ccc2c(c1C)-c1c(ccc(C)c1C)C(=O)C2=O ?
USP1 inh: 8.9µM*

What do the screens show for `O=c1oc2cc(O)ccc2c2oc3cc(O)ccc3c12`?
Coupling enz: -1; Tau FP inhib: -3%; Tau fluor counter: 25µM*[quencher]; USP1 inh: inconclusive; Tau fibril ThT: inconclusive

How did Cc1ccc(NCC(=O)N/N=C/c2ccncc2)cc1 do in these assays?
Coupling enz: 1; Tau FP inhib: 1%; Tau fluor counter: 6%; USP1 inh: -17%; Tau fibril ThT: 7%

Results for O=C1NN(c2ccccc2)C(=O)/C1=C/c1ccc(-c2ccc(Cl)c(C(=O)O)c2)o1 ?
Coupling enz: 2; Tau FP inhib: -9%; Tau fluor counter: inconclusive; USP1 inh: -22%; Tau fibril ThT: 7.1µM*

How did Cn1c(/C=C(\C#N)C(N)=S)ccc1-c1ccc(Br)cc1 do in these assays?
Coupling enz: 0; Tau FP inhib: 4%; Tau fluor counter: -28%; USP1 inh: -18%; Tau fibril ThT: 1µM*
